Bioassay records from PubChem.
PrPC surface inh: inhibitors of human cell surface prion protein PrPC, primary screen, cell-based, TR-FRET | Major prion protein (Homo sapiens), P04156 | TR-FRET read-out | inhibition, % at 13.8 µM | actives 0.43% (n = 370,000) | AID 720596, 2013; in the data active means inhibition above about 24%; further: 0% = median of the test wells and 100% = reference compound wells
PfHsp40 yeast: rescue of yeast from PfHsp40 toxicity, primary screen, S. cerevisiae, ATP luminescence; growth rescue, % at 12.5 µM; actives 0.68% (n = 340,000); S. cerevisiae expressing PfHsp40, growth rescue; in the data active means growth rescue above about 28%, passing the limit was not always enough; inconclusive means no clear call, values can overlap the other calls;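 further: yeast W303a lacking pdr1 and pdr3 grown in galactose medium; growth measured after three days at 30 °C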
PriA SSB inh: inhibitors of Klebsiella pneumoniae PriA binding to SSB C-terminal tail, primary screen, biochemical, AlphaScreen; PriA–SSB C-terminal tail interaction (Klebsiella pneumoniae); AlphaScreen SSBct-PriA binding, biotinylated peptide; inhibition, % at 33 µM; actives 0.6% (n = 430,000); in the data active means inhibition mostly above about 37%, no sharp cut-off; inactive means mostly below about 20%;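 further: plate controls were negative control peptide for no effect and reference peptide for full effect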
Yp Topo-I inh: Yersinia pestis topoisomerase I inhibitors, primary screen, biochemical, cleavage product accumulation, plate reader, single point. AID 504884, 2011. actives 0.064% (n = 360,000). Y. pestis Topo-I cleavage product accumulation. DNA topoisomerase I (Yersinia pestis CO92). activity, % at 10 µM; in the data active means activity above about 50%, passing the limit was not always enough; inconclusive means no clear call, values can overlap the other calls
BJeLR lethal: MLPCN primary cell-based screen for lethality selective to Ras in HRASV12 cells | BJeLR (HRASV12) viability, CellTiter-Glo ATP luminescence, 48 h | inhibition, % (test concentration not listed) | actives 0.17% (n = 300,000) | AID 1554, 2009; in the data active means inhibition above about 50%; inconclusive means no clear call, values can overlap the other calls
PrP 5UTR inh: inhibition of PrP 5' UTR reporter expression. cell-based PrP 5' UTR mRNA reporter, plate reader. inhibition, % (concentration not given with the values). actives 0.35% (n = 340,000). AID 488862, 2010; in the data active means inhibition above about 52%; further: 0 = median of the neutral control wells
PrPC confirm: confirmation of inhibitors of cell surface human prion protein, confirmation, cell-based, TR-FRET; actives 65% (n = 1,500); AID 743200, 2013; inhibition, % at 13.8 µM; cell surface PrPC level; shares compounds with PrPC surface inh; in the data active means inhibition above about 25%
LD9 cytotox: cytotoxicity in LD9 cells, cytotoxicity control for cell surface PrPc inhibitor project, cell-based, luminescence, high throughput; AID 743201, 2013; luminescence viability; actives 29% (n = 1,500); shares compounds with PrPC surface inh; inhibition, % at 13.8 µM; in the data active means inhibition above about 9.5%
The depositor's hits bear a star; u = inconclusive; x = no result given; ! = not confirmed by another sample. Hits are enriched below; roughly 1.7% of the tested compounds scored in any of these assays.

SMILES	PrPC surface inh	PfHsp40 yeast	PriA SSB inh	Yp Topo-I inh	BJeLR lethal	PrP 5UTR inh	PrPC confirm	LD9 cytotox
CC1=Nc2ccc(C)cc2/C1=C/c1c(N)n2oc(C)cc2nc1=O	45.6*!	-0.3	x	4.6	-0.5	-12.7	15.8	-5.2
COc1cc(C#Cc2c(-c3cncn3C)n(C)c3ccc(-c4ccc5[nH]ccc5c4)cc23)cc(OC)c1	27.2*	0.2	5.2	-0.3	x	-38.3	16.1	14.2*
Cc1cc(C)nc(NC(=O)c2ccc(COc3ccccc3Cl)cc2)c1	27.0*	2.6	-28.4	6.5	-10.3	-25.2	23.7	-1.7
O=C1C=CC(O)(c2cc(=O)c3c(O)cc(O)cc3o2)C=C1	82.2*	-1.8	-12.4	-4.4	-30.8	-65.2	76.8*	59.2*
O=[N+]([O-])c1cccc(-c2nc(-c3cccs3)c(-c3cccs3)[nH]2)c1	-4.9	0.4	-17.0	7.2	-0.3	7.6	x	x
CCOC(=O)C(Sc1nc(-c2ccccc2)cc(-c2ccccc2)c1C#N)=C(C)O	x	x	-12.7	x	x	x	x	x
CCOC(=S)NC(=O)c1sc2ccccc2c1Cl	45.0*	2.8	0.2	1.9	1.3	x	33.8*	-5.9
CCCOC(=S)NC(=O)c1sc2ccccc2c1Cl	31.6*	0.0	2.8	4.2	1.5	x	38.3*	-2.7
NC(=O)c1ccc2c(=O)n3c(-c4cc(Cl)c(N)c(Cl)c4)csc3nc2c1	32.1*	-0.2	0.1	5.0	1.7	-20.4	1.4	3.1
N#CCC(N)=C(C#N)C#N	61.3*	0.8	-2.6	7.8	-2.3	-21.0	18.2	-3.1
CCN(CC)CC(C)(C)C(=O)/C=C/c1ccc(/C=C/C(=O)C(C)(C)CN(CC)CC)cc1	89.8*	0.3	-2.5	17.8	x	46.1	105.1*	95.7*
Cc1ccc(-c2nc(C#N)c(N3CCC(C)CC3)o2)cc1	5.1	6.4	32.6	15.1	-1.5	-18.7	x	x
CCN1/C(=C/C=C/c2oc3ccc(-c4ccccc4)cc3[n+]2CC)Oc2ccc(-c3ccccc3)cc21	43.4*	129.0*	-0.3	12.1	79.7*	11.2	56.2*	63.9*
Cc1cc(C)c2nc(SC3CCOC3=O)cc(C)c2c1 (stereo not given)	77.5*	0.1	-8.2	15.7	-5.5	-8.9	86.5*	-7.4
COc1ccc(OC)c2sc(N(Cc3ccccn3)C(=O)c3cc(C)no3)nc12	x	x	1.0	x	x	x	x	x
COc1cccc(NC(=O)Nc2nc(SC)ns2)c1	11.8	-1.4	-2.7	4.3	-10.7	-88.0	x	x
O=C(NCN1CCN(c2ccccc2F)CC1)c1ccccc1	4.6	-1.1	-16.4	-4.2	-2.7	-4.4	x	x
CCOC(=O)Cc1csc(NC(=O)c2ccc(OCc3nc(C4CC4)cs3)cc2)n1	x	x	-5.0	x	x	x	x	x
O=c1[nH]nc(Cc2ccccc2)c2ccccc12	2.8	6.0	-4.2	9.2	-7.2	-15.8	x	x
O=C(c1ccc(=O)[nH]n1)N1CCN(Cc2nc3ccccc3[nH]2)CC1	x	x	-21.0	x	x	x	x	x
C[C@@]12C(=O)Nc3ccc(Cl)cc3C(=O)N1[C@H]1c3cc(Cl)ccc3OC[C@@H]1[C@@H]2c1ccccc1	26.0*	-0.8	-1.7	2.0	x	-5.3	16.2	-7.9
Cc1ccccc1C(=O)NN1C(=O)CSC1=S	34.5*	-1.3	7.2	0.4	-0.2	-12.0	11.1	-6.2
Cc1ccc(C2CN=NC23CCc2ccccc2C3=O)cc1 (stereo not given)	0.1	0.1	-17.1	-5.3	1.5	-35.6	x	x
COc1ccc(OC)c2sc(N(Cc3ccccn3)C(=O)c3ccc(Cl)s3)nc12	x	x	4.0	x	x	x	x	x
COc1ccc2ccccc2c1/C=N/NC(=O)c1cccc([N+](=O)[O-])c1	26.2*	-0.1	x	3.0	2.4	-22.6	-0.6	-8.7
Nc1ccccc1C(=O)NNC(=O)C(=O)C=C(O)c1ccccc1	x	x	-2.9	x	x	x	x	x
